Results as given in PubChem BioAssay (NCATS).
Values joined by “and” are separate entries in the source; they are usually repeats but may differ in a detail not shown here. Identical values can stand only once. Records with an inconclusive call do not appear. Active and inactive are the calls of the source. The call rests on the fitted dose curve; in most records, active means well fitted curve in the direction sought with a large enough effect; inconclusive means small, poorly fitted or top-dose-only effect, or another doubt; inactive means no such curve, though single readings can be large; an effect the other way counts as inactive or inconclusive. Starred links: 1 amine or outer side, 2 acyl side, 3 side chain; linkers in the order of their positions; H or OH if unused. Positions of bridges follow the written chain, without caps; N, C: chain ends. Non-standard residues stand in square brackets, D forms with d. Residues, ends and D or L forms follow the SMILES beside them. Chains are numbered I, II in the order given. Actinocin(9to1) = Cc1c2oc3c(C)ccc(C(=O)[*:1])c3nc-2c(C(=O)[*:2])c(N)c1=O; NMeV = CN[CH](C(=O)O)C(C)C; Sar = CNCC(=O)O

What was measured:
[1] = qHTS Screen of the MIPE 4.0 Collection Against Ewings Sarcoma (TC32) (AID 1259256); settings: TC32 Ewing sarcoma viability, CellTiter-Glo, 48 h; series mostly up to 45.8 µM; further: nearly all actives have a fitted effect of over 45% in size
Procedure, shortened: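 Compound titrations go onto adherent log-phase cells 4 h after seeding, incubate 48 h at 37C, then CellTiter-Glo luminescence reports viability relative to DMSO and cell-free controls.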

[2] = P-glycoprotein substrates identified in KB-8-5-11 adenocarcinoma cell line, qHTS therapeutic library screen (AID 1346987); settings: KB-8-5-11 (P-gp overexpressing) viability, CellTiter-Glo, 72 h; series mostly up to 44.5 µM; further: nearly all actives have a fitted effect of over 65% in size
Procedure, shortened: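 In this qHTS, P-gp-rich KB-8-5-11 cells received library compounds across a concentration range. Viability was quantified by luminescence after 72 h at 37 degree C.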

[3] = NS1 protein of Zika virus - qHTS assay to identify small molecule inhibitors in human HEK 293 cells (AID 1347053); settings: HEK293 ZIKV MR766 infection, NS1 TR-FRET, 24 h; series mostly up to 46.1 µM; further: nearly all actives have a fitted effect of over 55% in size
Procedure, shortened: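 In this cell-based screen, HEK 293 cultures received compound for one hour before Zika MR766 at MOI = 0.5. NS1 was quantified 24 hours later by TR-FRET, normalized to virus-free wells and infected wells.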

[4] = qHTS of pediatric cancer cell lines to identify multiple opportunities for drug repurposing: Primary screen for TC32 cells (AID 1347089); settings: TC32 Ewing sarcoma viability, CellTiter-Glo luminescence, 48 h; series mostly up to 45.8 µM; further: nearly all actives have a fitted effect of over 60% in size
Procedure, shortened: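 In the primary qHTS, MIPE compounds were tested at 11 concentrations (0.78 nM to 46 µM) and NPC compounds at 8 (0.59 nM to 46 µM) on TC32 cells for 48 h. CellTiter-Glo luminescence gave viability.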

[5] = qHTS of pediatric cancer cell lines to identify multiple opportunities for drug repurposing: Primary screen for DAOY cells (AID 1347090); settings: DAOY medulloblastoma viability, CellTiter-Glo luminescence, 48 h; series mostly up to 46 µM; further: nearly all actives have a fitted effect of over 55% in size
Procedure, shortened: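 Eight- or eleven-point concentration series, 48 h treatment at 37 degrees C in growth media; readout CellTiter-Glo luminescence. Potency and efficacy were taken from the concentration-response curves.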

Measured: Potency
Potency means the concentration at half of the fitted maximal effect.

CCc1nc(-c2cccc(C)c2)c(-c2ccnc(NC(=O)c3ccccc3)c2)s1
inactive: [4]
active: [1] 20.9 µM | [2] 20900 nM | [3] 10.5 µM

C=CC(=O)Nc1cccc(Nc2nc(NC3CCC(N(C)C)CC3)nc3c2ncn3C(C)C)c1 (stereo not drawn)
inactive: [2]
active: [1] 0.418 µM | [3] 11.8 µM | [4] 1.47 µM | [5] 0.003 µM

Cc1c2oc3c(C)ccc(C(=O)NC4C(=O)NC(C(C)C)C(=O)N5CCCC5C(=O)N(C)CC(=O)N(C)C(C(C)C)C(=O)OC4C)c3nc-2c(C(=O)NC2C(=O)NC(C(C)C)C(=O)N3CCCC3C(=O)N(C)CC(=O)N(C)C(C(C)C)C(=O)OC2C)c(N)c1=O (stereo not drawn) (I: TVP[Sar][NMeV] / II: TVP[Sar][NMeV]; ester I:1-I:C, II:1-II:C; linker I:N-II:N via Actinocin(9to1); configuration not given here)
inactive: [1]
active: [2] 187 nM | [3] 7.43 µM | [4] 0.523 µM

CC(C)(N)c1ccc(-c2nc3ccccc3nc2-c2ccccc2)cc1
inactive: [4]
active: [1] 23.5 µM | [2] 418 nM and 23.1 µM | [3] 18.7 µM

CCCCOc1ccc(C(=O)Nc2ccc(F)cc2F)cc1
inactive: all assays above

COc1cccc2c1C(=O)c1c(O)c3c(c(O)c1C2=O)C[C@@](O)(C(=O)CO)C[C@@H]3O[C@H]1C[C@H](N)[C@H](OC2CCCCO2)[C@H](C)O1 (stereo partly drawn)
active: [1] 0.0037 µM | [2] 5260 nM | [3] 2.96 µM | [4] 3.7 µM

CN1C(C(=O)Nc2ccccn2)=C(O)c2sc(Cl)cc2S1(=O)=O
active: [1] 5.26 µM
inactive: [2] | [3] | [4]

COc1cc(C(C)C)c(Oc2cnc(NC(CO)CO)nc2N)cc1I
inactive: [2] | [3] | [4]
active: [1] 1.48 µM

COC(=O)C1C2CC3c4[nH]c5cc(OC)ccc5c4CCN3CC2CC(OC(=O)c2cc(OC)c(OC)c(OC)c2)C1OC (stereo not drawn)
active: [1] 2.35 µM
inactive: [2] | [3] | [4]

CC(C)Oc1ccc(C(=O)N[C@H](CNC(=O)CN(C)C)Cc2ccc(-c3cn4cccc([C@H](C)O)c4n3)cc2)cc1Cl
active: [1] 0.0042 µM | [2] 26400 nM | [3] 20.9 µM | [4] 0.37 µM

COc1cc(OC)c(C=CS(=O)(=O)Cc2ccc(OC)c(NCC(=O)O)c2)c(OC)c1
active: [1] 0.0526 µM | [2] 264 nM | [3] 0.469 µM | [4] 0.294 µM

C[C@@H](Oc1ccc2[nH]nc(C=Cc3cnn(CCO)c3)c2c1)c1c(Cl)cncc1Cl
inactive: [3]
active: [1] 0.264 µM | [2] 332 nM | [4] 18.6 µM

CNC(=O)c1cccc(-c2ccc3c(N4CCOC[C@H]4C)nc(N4CCOC[C@H]4C)nc3n2)c1
active: [1] 0.059 µM | [2] 66.2 nM | [4] 0.523 µM
inactive: [3]

O=C1NC(=O)[C@@H](c2cn3c4c(cccc24)CCC3)[C@H]1c1c[nH]c2ccccc12
active: [1] 0.166 µM | [2] 469 nM | [3] 6.62 µM | [4] 2.34 µM

Cc1cc(C(=O)NOCCO)c(Nc2ccc(I)cc2F)n(C)c1=O
inactive: all assays above

C=CC1=C(C(=O)O)N2C(=O)[C@@H](NC(=O)C(=NO)c3csc(N)n3)[C@H]2SC1
inactive: all assays above

C[C@](Cc1c[nH]c2ccccc12)(NC(=O)OC1C2CC3CC(C2)CC1C3)C(=O)NC[C@H](NC(=O)CCC(=O)O)c1ccccc1 (stereo partly drawn)
inactive: all assays above

CN(N=O)C(=O)N[C@H]1C(O)OC(CO)[C@@H](O)[C@H]1O (stereo partly drawn)
inactive: all assays above

Cc1noc(-c2ccc(CSCCC(=O)O)cc2)c1NC(=O)OC(C)c1ccccc1Cl (stereo not drawn)
inactive: all assays above

C=C1C(=O)O[C@H]2[C@@H]1CCC(C)=CCC[C@@]1(C)O[C@@H]21
active: [1] 9.35 µM | [2] 23500 nM | [3] 9.35 µM | [4] 23.4 µM | [5] 9.35 µM

CC(C=CC(=O)NO)=C[C@@H](C)C(=O)c1ccc(N(C)C)cc1
active: [1] 0.332 µM | [2] 1050 nM | [4] 2.34 µM | [5] 1.48 µM
inactive: [3]

COc1ccc(Nc2nccc(NCCO)n2)cc1
inactive: all assays above

O=C(c1ccc(F)cc1)N1CCC[C@H](c2nc(-c3ccc(F)cc3)no2)C1
active: [2] 118 nM
inactive: all other assays above
